# Legend:
# Details in all cases: Compound Concentration (nM):1000
# MYLK4 = system: MYLK4
# MYLK = system: MYLK
# MYO3A = system: MYO3A
# MYO3B = system: MYO3B
# NDR1 = system: T1, NDR1
# T1 construct: gene STK38
# NDR2 = system: T2, NDR2
# T2 construct: gene STK38L
# NEK10 = system: NEK10
# NEK11 = system: NEK11
# NEK1 = system: NEK1
# NEK2 = system: NEK2
# NEK3 = system: NEK3
# NEK4 = system: NEK4
# NEK5 = system: NEK5
# NEK6 = system: NEK6
# NEK7 = system: NEK7
# NEK9 = system: NEK9
# NIK = system: T3, NIK
# T3 construct: gene MAP3K14
# NIM1 = system: T4, NIM1
# T4 construct: gene MGC42105
# NLK = system: NLK
# OSR1 = system: T5, OSR1
# T5 construct: gene OXSR1
# 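Also: KINOMEscan scanMAX binding as percent activity remaining versus control; lower means stronger binding.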
compound,measurement,setting,value
Cl.O=C(O[C@H]1CN[C@H](C#Cc2cc3ncnc(Nc4ccc5c(cnn5Cc5ccccc5)c4)c3s2)C1)N1CCOCC1 [GSK200398A],Percent Control,MYLK4,91%
same,Percent Control,MYLK,100%
same,Percent Control,MYO3A,100%
same,Percent Control,MYO3B,100%
same,Percent Control,NDR1,100%
same,Percent Control,NDR2,100%
same,Percent Control,NEK10,96%
same,Percent Control,NEK11,100%
same,Percent Control,NEK1,68%
same,Percent Control,NEK2,72%
same,Percent Control,NEK3,94%
same,Percent Control,NEK4,100%
same,Percent Control,NEK5,100%
same,Percent Control,NEK6,100%
same,Percent Control,NEK7,98%
same,Percent Control,NEK9,95%
same,Percent Control,NIK,100%
same,Percent Control,NIM1,89%
same,Percent Control,NLK,93%
same,Percent Control,OSR1,100%
COc1cc2ncn(-c3cc(O[C@H](C)c4ccccc4Cl)c(C(N)=O)s3)c2cc1OC [GSK237701A],Percent Control,MYLK4,45%
same,Percent Control,MYLK,94%
same,Percent Control,MYO3A,100%
same,Percent Control,MYO3B,100%
same,Percent Control,NDR1,84%
same,Percent Control,NDR2,100%
same,Percent Control,NEK10,95%
same,Percent Control,NEK11,78%
same,Percent Control,NEK1,51%
same,Percent Control,NEK2,3.7%
same,Percent Control,NEK3,85%
same,Percent Control,NEK4,88%
same,Percent Control,NEK5,9.1%
same,Percent Control,NEK6,100%
same,Percent Control,NEK7,63%
same,Percent Control,NEK9,19%
same,Percent Control,NIK,100%
same,Percent Control,NIM1,48%
same,Percent Control,NLK,98%
same,Percent Control,OSR1,78%
NS(=O)(=O)c1ccc(Nc2ncc(-c3ccccc3)o2)cc1 [GW572399X],Percent Control,MYLK4,81%
same,Percent Control,MYLK,100%
same,Percent Control,MYO3A,100%
same,Percent Control,MYO3B,100%
same,Percent Control,NDR1,83%
same,Percent Control,NDR2,100%
same,Percent Control,NEK10,100%
same,Percent Control,NEK11,100%
same,Percent Control,NEK1,84%
same,Percent Control,NEK2,100%
same,Percent Control,NEK3,84%
same,Percent Control,NEK4,100%
same,Percent Control,NEK5,100%
same,Percent Control,NEK6,100%
same,Percent Control,NEK7,78%
same,Percent Control,NEK9,100%
same,Percent Control,NIK,91%
same,Percent Control,NIM1,96%
same,Percent Control,NLK,100%
same,Percent Control,OSR1,100%
CCc1ccc(Oc2nccc(-c3c(-c4ccc(F)cc4)ncn3C3CCNCC3)n2)cc1 [SB-242719],Percent Control,MYLK4,98%
same,Percent Control,MYLK,100%
same,Percent Control,MYO3A,87%
same,Percent Control,MYO3B,100%
same,Percent Control,NDR1,92%
same,Percent Control,NDR2,96%
same,Percent Control,NEK10,99%
same,Percent Control,NEK11,100%
same,Percent Control,NEK1,100%
same,Percent Control,NEK2,96%
same,Percent Control,NEK3,100%
same,Percent Control,NEK4,96%
same,Percent Control,NEK5,100%
same,Percent Control,NEK6,100%
same,Percent Control,NEK7,100%
same,Percent Control,NEK9,100%
same,Percent Control,NIK,100%
same,Percent Control,NIM1,83%
same,Percent Control,NLK,25%
same,Percent Control,OSR1,100%
CCn1c(-c2nonc2N)nc2c(C#CC(C)(C)O)nc(OCCNC)cc21.Cl [GSK949675],Percent Control,MYLK4,100%
same,Percent Control,MYLK,88%
same,Percent Control,MYO3A,100%
same,Percent Control,MYO3B,98%
same,Percent Control,NDR1,87%
same,Percent Control,NDR2,81%
same,Percent Control,NEK10,100%
same,Percent Control,NEK11,100%
same,Percent Control,NEK1,100%
same,Percent Control,NEK2,100%
same,Percent Control,NEK3,100%
same,Percent Control,NEK4,100%
same,Percent Control,NEK5,100%
same,Percent Control,NEK6,95%
same,Percent Control,NEK7,100%
same,Percent Control,NEK9,100%
same,Percent Control,NIK,1.5%
same,Percent Control,NIM1,100%
same,Percent Control,NLK,100%
same,Percent Control,OSR1,100%
CCS(=O)(=O)c1ccc(OC)c(Nc2ncc(-c3cccc(OC)c3)o2)c1 [GW580509X],Percent Control,MYLK4,100%
same,Percent Control,MYLK,94%
same,Percent Control,MYO3A,97%
same,Percent Control,MYO3B,100%
same,Percent Control,NDR1,100%
same,Percent Control,NDR2,100%
same,Percent Control,NEK10,100%
same,Percent Control,NEK11,100%
same,Percent Control,NEK1,98%
same,Percent Control,NEK2,100%
same,Percent Control,NEK3,100%
same,Percent Control,NEK4,100%
same,Percent Control,NEK5,100%
same,Percent Control,NEK6,100%
same,Percent Control,NEK7,100%
same,Percent Control,NEK9,100%
same,Percent Control,NIK,92%
same,Percent Control,NIM1,100%
same,Percent Control,NLK,100%
same,Percent Control,OSR1,100%
Cc1cc(O)cc(C)c1/C=C/c1cncc(C(N)=O)c1 [GW435821X],Percent Control,MYLK4,100%
same,Percent Control,MYLK,97%
same,Percent Control,MYO3A,100%
same,Percent Control,MYO3B,100%
same,Percent Control,NDR1,99%
same,Percent Control,NDR2,100%
same,Percent Control,NEK10,100%
same,Percent Control,NEK11,100%
same,Percent Control,NEK1,100%
same,Percent Control,NEK2,100%
same,Percent Control,NEK3,89%
same,Percent Control,NEK4,86%
same,Percent Control,NEK5,100%
same,Percent Control,NEK6,100%
same,Percent Control,NEK7,100%
same,Percent Control,NEK9,100%
same,Percent Control,NIK,100%
same,Percent Control,NIM1,100%
same,Percent Control,NLK,92%
same,Percent Control,OSR1,100%
CN1CCN(C(=O)c2ccc(NC(=O)Nc3ccc(N(C)c4ccnc(Nc5ccc(CS(C)(=O)=O)cc5)n4)cc3)cc2)CC1.Cl [GW830263A],Percent Control,MYLK4,98%
same,Percent Control,MYLK,100%
same,Percent Control,MYO3A,7%
same,Percent Control,MYO3B,23%
same,Percent Control,NDR1,54%
same,Percent Control,NDR2,100%
same,Percent Control,NEK10,94%
same,Percent Control,NEK11,100%
same,Percent Control,NEK1,63%
same,Percent Control,NEK2,89%
same,Percent Control,NEK3,66%
same,Percent Control,NEK4,85%
same,Percent Control,NEK5,82%
same,Percent Control,NEK6,100%
same,Percent Control,NEK7,93%
same,Percent Control,NEK9,62%
same,Percent Control,NIK,100%
same,Percent Control,NIM1,99%
same,Percent Control,NLK,80%
same,Percent Control,OSR1,98%
Cl.O=S1CCN(Cc2ccc(-c3ccc4ncnc(Nc5ccc(OCc6ccccc6)c(F)c5)c4c3)o2)CC1 [GW576924A],Percent Control,MYLK4,100%
same,Percent Control,MYLK,100%
same,Percent Control,MYO3A,100%
same,Percent Control,MYO3B,100%
same,Percent Control,NDR1,99%
same,Percent Control,NDR2,100%
same,Percent Control,NEK10,100%
same,Percent Control,NEK11,100%
same,Percent Control,NEK1,93%
same,Percent Control,NEK2,100%
same,Percent Control,NEK3,100%
same,Percent Control,NEK4,100%
same,Percent Control,NEK5,100%
same,Percent Control,NEK6,100%
same,Percent Control,NEK7,100%
same,Percent Control,NEK9,100%
same,Percent Control,NIK,100%
same,Percent Control,NIM1,100%
same,Percent Control,NLK,100%
same,Percent Control,OSR1,100%
NS(=O)(=O)c1ccc(N/N=C2\C(=O)Nc3ccc(C(=O)NCc4ccncc4)cc32)cc1 [GW300657X],Percent Control,MYLK4,83%
same,Percent Control,MYLK,45%
same,Percent Control,MYO3A,68%
same,Percent Control,MYO3B,100%
same,Percent Control,NDR1,76%
same,Percent Control,NDR2,82%
same,Percent Control,NEK10,48%
same,Percent Control,NEK11,40%
same,Percent Control,NEK1,80%
same,Percent Control,NEK2,79%
same,Percent Control,NEK3,84%
same,Percent Control,NEK4,89%
same,Percent Control,NEK5,92%
same,Percent Control,NEK6,97%
same,Percent Control,NEK7,62%
same,Percent Control,NEK9,64%
same,Percent Control,NIK,95%
same,Percent Control,NIM1,72%
same,Percent Control,NLK,96%
same,Percent Control,OSR1,75%
COc1cc(C=NNc2ncnc3c2cnn3-c2ccccc2)ccc1O [GW513184X],Percent Control,MYLK4,100%
same,Percent Control,MYLK,100%
same,Percent Control,MYO3A,100%
same,Percent Control,MYO3B,95%
same,Percent Control,NDR1,100%
same,Percent Control,NDR2,100%
same,Percent Control,NEK10,100%
same,Percent Control,NEK11,100%
same,Percent Control,NEK1,100%
same,Percent Control,NEK2,100%
same,Percent Control,NEK3,100%
same,Percent Control,NEK4,100%
same,Percent Control,NEK5,76%
same,Percent Control,NEK6,82%
same,Percent Control,NEK7,100%
same,Percent Control,NEK9,100%
same,Percent Control,NIK,92%
same,Percent Control,NIM1,100%
same,Percent Control,NLK,100%
same,Percent Control,OSR1,100%

# From publication PMC7826789 (International Journal of Molecular Sciences, 2021)
